From PubChem BioAssay AID1445 (SRMLSC, 2008)
Hit rate of the full screen: of about 220,000 compounds, about 910 (0.41%) were called active. The list comes from a sample in which actives are over-represented; it also holds similar structures and randomly drawn compounds. Potency and affinity values are given separately. A number with no mark means an inactive call.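 How the source made its calls: active means primary inhibition above the hit cutoff, then over 50% inhibition at one or more dose response concentrations (cut at about 23% in these data, passing the limit was not always enough); inconclusive means conflicting primary data, or primary hits not chosen for dose response; inactive means low primary inhibition, or under 50% at every dose.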

Molecular target: Aminopeptidase N (Plasmodium falciparum (isolate 3D7)) (UniProt O96935)
Sequence (O96935 whole entry, looked up): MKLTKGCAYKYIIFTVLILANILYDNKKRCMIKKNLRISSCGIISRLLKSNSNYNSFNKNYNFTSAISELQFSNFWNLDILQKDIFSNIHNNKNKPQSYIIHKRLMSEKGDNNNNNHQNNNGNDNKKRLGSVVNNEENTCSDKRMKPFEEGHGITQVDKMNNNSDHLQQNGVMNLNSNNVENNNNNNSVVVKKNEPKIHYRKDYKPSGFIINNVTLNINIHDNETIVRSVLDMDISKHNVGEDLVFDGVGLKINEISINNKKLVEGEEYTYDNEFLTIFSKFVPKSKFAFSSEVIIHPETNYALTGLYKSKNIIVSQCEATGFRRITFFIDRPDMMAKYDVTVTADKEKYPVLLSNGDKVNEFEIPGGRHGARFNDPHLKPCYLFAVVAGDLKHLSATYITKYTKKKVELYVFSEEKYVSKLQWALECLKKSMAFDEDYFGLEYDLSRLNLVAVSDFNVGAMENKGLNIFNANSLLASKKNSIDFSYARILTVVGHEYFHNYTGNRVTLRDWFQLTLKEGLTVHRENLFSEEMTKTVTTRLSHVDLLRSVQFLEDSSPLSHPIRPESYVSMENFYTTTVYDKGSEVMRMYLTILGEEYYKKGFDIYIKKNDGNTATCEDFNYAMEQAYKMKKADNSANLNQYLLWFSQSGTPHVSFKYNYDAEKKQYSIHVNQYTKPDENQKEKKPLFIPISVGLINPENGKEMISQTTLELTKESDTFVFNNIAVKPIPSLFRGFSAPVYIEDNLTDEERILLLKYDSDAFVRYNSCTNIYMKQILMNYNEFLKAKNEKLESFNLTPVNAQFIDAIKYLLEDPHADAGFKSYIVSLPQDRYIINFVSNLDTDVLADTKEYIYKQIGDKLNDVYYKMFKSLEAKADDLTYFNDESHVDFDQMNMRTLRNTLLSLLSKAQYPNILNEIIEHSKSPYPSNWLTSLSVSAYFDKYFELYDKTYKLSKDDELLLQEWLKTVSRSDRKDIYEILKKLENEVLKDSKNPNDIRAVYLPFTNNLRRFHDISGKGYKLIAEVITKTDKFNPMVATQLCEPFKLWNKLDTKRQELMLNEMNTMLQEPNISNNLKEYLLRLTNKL
Assay: P. falciparum M1AAP inhibitors, biochemical, fluorogenic H-Leu-NHMec substrate, 1536-well (AID 1445);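 further: plate controls were DMSO full reaction for no effect and no enzyme background for full effect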
Conditions: recombinant M1AAP, H-Leu-NHMec fluorogenic kinetic assay; at 30 µM, active compounds read high unless noted

In order of falling inhibition:
1. CCCCCCCC[n+]1cccc2c3ccccc3ccc21  29.8%
2. CCC(=O)N1N=C(c2c(-c3ccccc3)c3cc(Cl)ccc3[nH]c2=O)CC1c1ccco1 (configuration not stated)  22.1%
3. Cc1ccc(Nc2nnc(SCC(=O)NC(Cc3c[nH]c4ccccc34)C(=O)O)s2)cc1 (configuration not stated)  22%
4. COc1nc(N=C(N)N)nc2ccc(C)cc12  20.7%
5. O=C(O)C(CO)N=Cc1c(O)c2ccccc2oc1=O (configuration not stated)  20.4%
6. CC(=O)N1N=C(c2c(-c3ccccc3)c3cc(C)ccc3[nH]c2=O)CC1c1ccco1 (configuration not stated)  20%
7. CCCCCCCCC[n+]1cccc2c3ccccc3ccc21  18.5%
8. CC(C)CC(N=Cc1c(O)c2ccccc2oc1=O)C(=O)O (configuration not stated)  16.5%
9. Cc1ccc(C2Nc3ccc4ccccc4c3C3=C2C(=O)CC(C)(C)C3)o1 (configuration not stated)  16%
10. Cc1cccc(-c2cc(N)n(-c3ccccc3)n2)c1  15.4%
11. Cc1nc(-c2ccccc2O)n(-c2ccccc2)n1  14.8%
12. Cc1ccc2nc(CSc3nnc(Cc4cccs4)n3C3CCCCC3)cc(=O)n2c1  14.2%
13. COc1ccc(C2CC(c3c(-c4ccccc4)c4cc(Cl)ccc4[nH]c3=O)=NN2S(C)(=O)=O)cc1OC (configuration not stated)  13.3%
14. O=C(CCC(=O)N(CC(=O)NC1CCCC1)Cc1ccc2c(c1)OCO2)Nc1nccs1  12.3%
15. O=C(O)CCC(=O)N1N=C(c2ccccc2)CC1c1ccc2nccnc2c1 (configuration not stated)  12%
16. CSc1nnc(-c2ccccc2N=Cc2c(C)[nH]n(-c3ccccc3)c2=O)c(=O)[nH]1  11.9%
17. c1ccc(-c2nc(NCc3ccco3)c3oc4ccccc4c3n2)cc1  11.9%
18. Nc1nonc1-c1nc2ccccc2n1CC(=O)O  11.2%
19. Cc1ccc2nc(N=C(N)N)nc(C)c2c1  10.4%
20. CCC(C)(C)NC(=O)CN(C(=O)CCC(=O)Nc1cc(C)ccn1)c1ccc2c(c1)OCO2  10.3%
21. COc1ccccc1NS(=O)(=O)c1cccc(N2CC(O)=C(c3ccccc3)C2=N)c1  9.55%
22. Cc1cc2nc(N=C(N)N)nc(C)c2cc1C  9.31%
23. O=C(CCn1nnc2ccccc2c1=O)N[C@@H](Cc1c[nH]c2ccccc12)C(=O)O  9%
24. O=C(CCCC(=O)N(CC(=O)NC1CCCC1)Cc1ccc2c(c1)OCO2)Nc1ccccn1  8.73%
25. COc1ccc(C2CC(c3ccccc3)=NN2C(=O)COC(=O)C2CC2)cc1 (configuration not stated)  8.28%
26. CCOC(=O)C1=NN(c2ccccc2)C2=NC(C)=C(C(=O)OC)C(c3ccc(C)cc3)N12 (configuration not stated)  8.08%
27. Cc1cccc(N2C(N)=C(C#N)C(C#N)(C#N)C2c2ccccc2)c1 (configuration not stated)  7.85%
28. CCC(C)NC(=O)COC(=O)c1csc2c1CCCC2 (configuration not stated)  7.63%
29. O=C(Nc1ccccc1C(=O)NC(Cc1c[nH]c2ccccc12)C(=O)O)c1ccco1 (configuration not stated)  7.54%
30. Cc1ccc(C2=NN(C(=O)CCCC(=O)O)C(c3ccco3)C2)cc1 (configuration not stated)  7.5%
31. O=C(CCCO)CCCCCCCCC[C@H]1N[C@H](CO)[C@@H](O)[C@@H]1O  7.45%
32. CCCn1nnc(NC(=S)NC(=O)C(C)(C)C)n1  7.37%
33. COC(=O)c1ccccc1NC(=O)CNC(=O)c1ccco1  7.08%
34. NS(=O)(=O)c1cccc(NC(=O)CCSc2ccc(Cl)cc2)c1  6.9%
35. CCOc1ccc(CCNC(=O)COC(=O)c2cc(OC)cc(OC)c2)cc1OCC  6.82%
36. O=C(CSc1nnc(-c2ccc(Cl)cc2)n1Cc1ccco1)Nc1ccc2c(c1)OCCO2  6.61%
37. CC(C)CN(C(=O)CSc1nnc2ccccn12)c1c(N)n(CC(C)C)c(=O)[nH]c1=O  6.58%
38. CC(=O)N1N=C(c2ccc(C)cc2)CC1c1ccco1 (configuration not stated)  6.1%
39. COc1ccc(NC(=O)c2ccccc2C)c(OC)c1  5.69%
40. Cc1ccc(C(=O)NCC(=O)OCC(=O)c2c(N)n(C)c(=O)n(C)c2=O)s1  5.58%
41. O=C(NC(=S)NC1C2CC3CC(C2)CC1C3)C12CC3CC(CC(C3)C1)C2 (configuration not stated)  5.47%
42. COc1ccc(/C=N/NC(=O)CC(=O)N/N=C/c2ccc(OC)cc2)cc1  5.03%
43. O=C(Nc1ccccc1N1CCCC1)c1cccc(Cl)c1Cl  5.02%
44. C(=N\Nc1nc2ccccc2[nH]1)/c1ccncc1  5.02%
45. Cc1ccc(NC(=O)C2CCN(C(=O)c3ccccc3C)CC2)cc1  4.97%
46. CCN(CC)CCOC(=O)c1ccc(N/C=C(/C#N)c2nc(-c3ccc(OC)cc3)cs2)cc1  4.36%
47. CCOc1ccccc1NC(=O)/C(C#N)=C/c1c(C)nn(-c2ccccc2)c1Cl  4.31%
48. CCC(C)NC(=O)C1CCN(S(=O)(=O)c2ccc(OC)cc2)CC1 (configuration not stated)  4.22%
49. O=C(COC(=O)Cc1ccc(F)cc1)NCc1ccco1  4.03%
50. CC(C)(C)NC(=O)CN(Cc1ccc2c(c1)OCO2)C(=O)CCC(=O)Nc1nccs1  3.84%
51. CSc1cc(-c2ccccc2)n(C)c(=O)c1C#N  3.47%
52. CCCCCCCc1ccc(C2NC(=S)NC3=C2C(=O)c2ccccc23)cc1 (configuration not stated)  3.12%
53. CCc1nc(NCc2ccco2)c2oc3ccccc3c2n1  2.95%
54. COc1ccc(C2CC(c3c(-c4ccccc4)c4cc(Cl)ccc4[nH]c3=O)=NN2S(C)(=O)=O)cc1 (configuration not stated)  2.82%
55. O=C(Cn1nnc2ccccc2c1=O)N[C@@H](Cc1ccccc1)C(=O)O  2.79%
56. CCCN(CCC)c1ncnc2c1cnn2-c1ccc(OC)cc1  2.75%
57. COc1ccccc1NS(=O)(=O)c1cccc(NC(=O)Nc2ccccc2)c1  2.5%
58. O=C1c2cc(S(=O)(=O)NCCO)ccc2-c2ccc(S(=O)(=O)NCCO)cc21  2.13%
59. O=C(CCCC(=O)N(CC(=O)NC1CCCCC1)Cc1ccc2c(c1)OCO2)Nc1ccccn1  1.7%
60. COc1cc(/C=C/c2nc(-c3ccccc3O)n[nH]2)cc(OC)c1OC  1.7%
61. CCC(C)(C)NC(=O)CN(Cc1ccccc1Cl)C(=O)CCC(=O)Nc1cc(C)ccn1  1.69%
62. COc1ccc(-c2[nH]c(-c3ccc(C)cc3)nc2SCC(=O)NC2CCCC2)cc1  1.57%
63. CC1=CC2=NC(=O)CC(C)(C(=O)N(CC(=O)NC(C)C)C3CCCC3)N2C=C1 (configuration not stated)  1.08%
64. CCOc1ccccc1Nc1nnc(SCC(=O)Nc2ccc3[nH]c(=O)[nH]c3c2)s1  1.06%
65. COc1ccc(CNC(=O)CCCN2C(=O)c3ccccc3C2=O)cc1  1.01%
66. CCOC(=O)C1=C(O)C(=O)N(c2ccc(S(N)(=O)=O)cc2)C1c1ccc(Br)cc1 (configuration not stated)  0.8%
67. CCOc1cccc(OCCOCCn2cnc3ccccc3c2=O)c1  0.65%
68. Cc1nn(-c2ccc3ccccc3c2)c(=O)c2ccccc12  0.56%
69. CCOC(=O)c1c(-c2ccc(C)o2)csc1NC(=O)CSc1ncn[nH]1  0.41%
70. CCOC(=O)c1c(-c2ccc(F)cc2)csc1NC(=O)c1c(-c2ccccc2)noc1C  0.4%
71. CC1(C)CC(=O)C2=C(C1)c1c(ccc3ccccc13)NC2c1ccco1 (configuration not stated)  0.07%
72. COc1ccc(/C=N/NC(=O)CSCC(=O)Nc2ccccc2)cc1  0.01%
73. COc1ccc(CN2C(=O)c3cccc4cccc(c34)C2=O)cc1  -0.38%
74. O=C(Nc1ccc(Br)cc1)c1cccn1-c1ncc(C(F)(F)F)cc1Cl  -0.41%
75. CC1(C)N=C(N)N=C(N)N1c1ccc(OCCCOc2ccccc2)c(Cl)c1  -0.74%
76. O=C(c1ccco1)N1N=C(c2ccc(Br)cc2)CC1(O)C(F)(F)F (configuration not stated)  -1.14%
77. CN(C1CCCCC1)S(=O)(=O)c1ccccc1  -1.57%
78. Cc1ccc(CN2C3CCCC2CC(NC(=O)c2ccc(C)cc2)C3)cc1 (configuration not stated)  -1.65%
79. COc1ccc(/C(C)=N\Nc2nc(-c3ccc(Cl)cc3)cc(C(F)(F)F)n2)cc1OC  -2.08%
80. COc1ccc(CNC(=O)c2ccccc2SC)cc1  -2.23%
81. COc1ccc(Oc2cc(C)c3cccc(C)c3n2)cc1  -2.89%
82. CC(C)CCNC(=O)CNC(=S)N(Cc1ccccc1)Cc1cccnc1  -3.15%
83. CCOC(=O)C(Cc1c[nH]c2ccccc12)NC(=O)c1ccco1 (configuration not stated)  -3.49%
84. CNCc1ccccc1Sc1ccc(OC)cc1  -3.58%
85. C[C@H](NC(=O)c1nc[nH]c1C(=O)NCCCCCNC(=O)OC(C)(C)C)C(=O)OC(C)(C)C  -4.42%
86. Cc1nn(-c2ccccc2)c(C)c1N  -5.19%
87. Cc1csc(SCC(=O)NC2CCCCC2)n1  -5.21%
88. Cc1cc(C)n(-c2ccc(C(=O)OCC(=O)Nc3ccc(S(=O)(=O)N4CCOCC4)cc3)cc2)n1  -7.49%
89. Cc1ccc([N+](=O)[O-])cc1NC(=O)Nc1ccc(S(N)(=O)=O)cc1  -7.81%

In the case of `O=C(CCC(=O)N(CC(=O)NC1CCCC1)Cc1ccc2c(c1)OCO2)Nc1ccccn1`, the inhibition is reported as 26.2% (active).
In the case of `O=C(NC(Cc1c[nH]c2ccccc12)C(=O)O)c1ccco1` (configuration not stated), the inhibition is reported as 27.5% (active).
For `Cc1nc(NCc2ccco2)c2oc3ccccc3c2n1`, the inhibition was 25.6% (active).
